# A selection: hits, their analogues and other compounds. The true share with any hit is near 4.2%.
# USP10 inh: inhibitors of human USP10 deubiquitinase; 1.1% of 47,000 active; Q14694; inhibition, % at 20 µM; purified USP10, Ub-rhodamine fluorescence, 60 min; AID 1645856
# USP7 inh: blocks human USP7 ubiquitin-rhodamine cleavage | Q93009 | purified USP7, Ub-rhodamine cleavage fluorescence | inhibition, % at 20 µM | 0.3% of 47,000 active | AID 1645854
# OTUD3 inh: inhibitors of human OTUD3 deubiquitinase; purified OTUD3, Ub-rhodamine fluorescence, 2 h; Q5T2D3; inhibition, % at 25 µM; 0.7% of 47,000 active
# USP28 block: inhibitors of human USP28 deubiquitinase | inhibition, % at 25 µM | 3% of 47,000 active | AID 1645857 | purified USP28, Ub-rhodamine cleavage fluorescence, 30 min
# UCHL1 block: human UCHL1 deubiquitinase inhibition; P09936; purified UCHL1, Ub-rhodamine cleavage fluorescence; inhibition, % at 20 µM; 0.2% of 47,000 active; AID 1645859
# Active calls of the source: *. Rule as the data show it: active = inhibition above about 30%; inactive = the rest.
SMILES,USP10 inh,USP7 inh,OTUD3 inh,USP28 block,UCHL1 block
COC1=C(C2=C(OC)C(=O)c3cc4c(c(O)c3C2=O)C(=O)OC(C)C4)C(=O)c2c(cc3c(c2O)C(=O)OC(C)C3)C1=O (stereo unspecified),-9,-67,64*,67*,40*
COc1ccc2c3c4n(c2c1)[C@@H](C=C(C)C)OOC(C)(C)C[C@@H]4N1C(=O)[C@@H]2CCCN2C(=O)[C@]1(O)[C@H]3O,0,2,0,3,6
Cc1nc(NCC2CC2)nc2c1COCC21CCN(CC2CC2)C1 (stereo unspecified),-1,0,11,14,1
O=C(Nc1nccs1)c1cccn(Cc2ccc(Cl)c(Cl)c2)c1=O,5,0,0,2,-1
CS(=O)(=O)c1ccc(C(=O)N(Cc2cccnc2)C2CCN(Cc3cccc(C#N)c3)CC2)cc1,0,1,-7,-1,1
C=C/C(=C/C(=O)C[C@H](C)C[C@@H](C)CC[C@H](O)[C@H](C)C(=O)CC(O)[C@H](C)[C@@H](C)OC(=O)C[C@@H](O)C1=C(C)C(=O)OC1=O)CC (stereo partly specified),81*,77*,89*,90*,92*
Cc1nn(Cc2ccccc2)c(Cl)c1C(=O)NC1CCCc2ccccc21 (stereo unspecified),3,-1,13,31*,4
Cc1nn(C2CCCC2)c2c1C(c1ccc(Br)cc1)SCC(=O)N2 (stereo unspecified),5,-13,0,9,4
CN(C)[C@H]1C(=O)C(C(N)=O)=C(O)C2(O)C(=O)C3=C(O)c4c(O)cccc4C(C)(O)C3C(O)C12 (stereo partly specified),-8,5,-136,-59,43*
CC1(C)CC(n2[nH]c(=O)c3c2NC(=O)CSC3c2ccc(OCc3ccccc3)cc2)CCO1 (stereo unspecified),4,2,8,26,1
O=C1CSC(c2ccc3c(c2)OCO3)c2cnn(C3CCCCC3)c2N1 (stereo unspecified),4,-6,-9,-9,0
COc1c2c(c(O)c3c1C(=O)c1c(cc(O)c(C)c1O)C3=O)-c1c(cc3c(c1O)C(=O)OC3O)CC2 (stereo unspecified),75*,55*,89*,88*,69*
CCN1CCC2(COCc3c(C)nc(-c4ccccc4)nc32)C1 (stereo unspecified),0,1,5,36*,0
COc1cc2c(c3oc4cccc(O)c4c(=O)c13)C1C=COC1O2 (stereo unspecified),4,-9,11,50*,4
CC1Oc2cc3c(-c4c(O)cc(O)c5c(O)c6c(cc45)OC(C)C(C)C6=O)c(O)cc(O)c3c(O)c2C(=O)C1C (stereo unspecified),68*,85*,84*,90*,88*
CCCCCCC(=O)CCCCCC/C=C/CC(O)C(O)C(N)(CO)C(=O)O (stereo unspecified),3,4,-3,-6,0
